Among the data in the antibiotic and cytotoxicity screens of Wong et al. (2023) are cytotoxicity call values, retold here.

About 3,300 (8.5%) of roughly 39,000 compounds were called active. What follows is part of a selection rich in actives, with near analogues and random picks from the rest.

In this assay the test system is HepG2. Kind of assay: cytotoxicity call (relative viability < 0.9). As to conditions: 10 µM.
As for `C[C@@H]1CCCCO[C@@H](CN(C)Cc2ccc(C(F)(F)F)cc2)[C@H](C)CN([C@H](C)CO)C(=O)c2cc(NC(=O)CCC(F)(F)F)ccc2O1`, the cytotoxicity call was “inactive”.

Turning to `COCC(=O)N1C[C@H](C)[C@@H](OC)CN(C)C(=O)c2ccc(NC(=O)c3ccc(F)cc3)cc2OC[C@H]1C`, the cytotoxicity call is “inactive”.

`C[C@@H]1CN([C@H](C)CO)C(=O)c2cc(NC(=O)Nc3cccc4ccccc34)ccc2O[C@@H]1CN(C)CC1CCCCC1`: the cytotoxicity call is “active”.

Consider `CO[C@H]1O[C@H](CO)[C@@H](OC(=O)Nc2ccc3c(c2)OCO3)[C@H](OC(=O)Nc2ccc3c(c2)OCO3)[C@@H]1OC(=O)Nc1ccc2c(c1)OCO2`, for which the cytotoxicity call is “active”.

As to `C[C@H]1CCCCO[C@H](CN(C)Cc2ccccc2)[C@@H](C)CN([C@@H](C)CO)C(=O)c2cc(NC(=O)Cc3ccccc3)ccc2O1`, the cytotoxicity call is “inactive”.

Consider `COc1ccc(S(=O)(=O)N(C)C[C@H]2Oc3c(NS(=O)(=O)c4cn(C)cn4)cccc3C(=O)N([C@@H](C)CO)C[C@@H]2C)cc1`, for which the cytotoxicity call is “inactive”.

`C[C@H]1CN([C@@H](C)CO)C(=O)c2cc(C#Cc3cccnc3)cnc2O[C@H]1CN(C)S(=O)(=O)c1ccccc1F`: the cytotoxicity call is “inactive”.

For the molecule `CCNC(=O)C[C@H]1C=C[C@@H](NC(=O)C2CCOCC2)[C@@H](CO)O1`, the cytotoxicity call is “inactive”.

Consider `COc1cccc(S(=O)(=O)Nc2ccc3c(c2)[C@@H]2C[C@@H](CC(=O)NCCc4ccccc4)O[C@@H](CO)[C@@H]2O3)c1`, for which the cytotoxicity call was “inactive”.

Turning to `Cc1noc(C)c1S(=O)(=O)N(C)C[C@@H]1OCc2cn(nn2)CCCC(=O)N([C@@H](C)CO)C[C@H]1C`, the cytotoxicity call was “inactive”.

For the molecule `C[C@H](CO)N1C[C@H](C)[C@H](CN(C)C(=O)Nc2ccc3c(c2)OCO3)Oc2ccc(NC(=O)c3ccncc3)cc2CC1=O`, the cytotoxicity call was “inactive”.

Consider `NC1CCN(C(=O)NC2CCCCC2)CC1`, for which the cytotoxicity call is “inactive”.

In the case of `C[C@H](CO)N1C[C@H](C)[C@H](CN(C)Cc2ccccc2)OCCCC[C@H](C)Oc2ccc(NS(=O)(=O)c3cccs3)cc2C1=O`, the cytotoxicity call was “inactive”.

On to `C[C@@H]1CN([C@H](C)CO)C(=O)Cc2cc(NC(=O)CCC(F)(F)F)ccc2O[C@@H]1CN(C)Cc1ccc(-c2ccccc2)cc1`, for which the cytotoxicity call is “active”.

For the molecule `COc1ccc(NC(=O)N(C)C[C@H]2Oc3ccc(NC(=O)CCN4CCOCC4)cc3C(=O)N([C@H](C)CO)C[C@@H]2C)cc1`, the cytotoxicity call was “inactive”.

Consider `Cc1noc(N)c1C(=O)O`, for which the cytotoxicity call was “inactive”.

Turning to `O=C(C[C@H]1C[C@@H]2c3cc(NC(=O)NC4CCCC4)ccc3O[C@@H]2[C@@H](CO)O1)NCCN1CCCCC1`, the cytotoxicity call was “inactive”.

Regarding `C[C@H]1CCCCO[C@@H](CN(C)C)[C@@H](C)CN([C@@H](C)CO)C(=O)c2cc(NC(=O)CCCN(C)C)ccc2O1`, the cytotoxicity call was “inactive”.

For the molecule `COc1cccc(-c2cn(CC[C@@H]3CC[C@H](NC(=O)CN(C)C)[C@H](CO)O3)nn2)c1`, the cytotoxicity call was “inactive”.

Consider `C[C@@H]1CN([C@H](C)CO)S(=O)(=O)c2ccc(/C=C/c3ccccc3)cc2O[C@H]1CN(C)C(=O)Nc1cc(F)ccc1F`, for which the cytotoxicity call was “inactive”.

`NCCCC[C@@H](N)C(=O)N[C@@H](Cc1ccc(O)cc1)C(=O)N[C@@H](CCCCN)C(=O)O`: the cytotoxicity call was “inactive”.

As for `CCCCCCCCCCCC(=O)OCN1C(=O)CCc2ccc(OCCCCN3CCN(c4cccc(Cl)c4Cl)CC3)cc21`, the cytotoxicity call is “inactive”.

`O=C(O)CCCCCCCCCCCC[C@@H]1C=CCC1`: the cytotoxicity call was “inactive”.

Regarding `Cc1ccc(S(=O)(=O)N(C)C[C@H]2OCCCC[C@@H](C)Oc3ccc(NC(=O)C4CCCCC4)cc3C(=O)N([C@H](C)CO)C[C@H]2C)cc1`, the cytotoxicity call is “inactive”.

Regarding `Nc1ncnc2c1c(I)cn2[C@H]1O[C@@H](CO)[C@@H](O)[C@@H]1O`, the cytotoxicity call was “active”.

On to `COc1ccc(NC(=O)N(C)C[C@@H]2OCCCC[C@@H](C)Oc3ccc(NS(=O)(=O)c4ccc(Cl)cc4)cc3C(=O)N([C@@H](C)CO)C[C@@H]2C)cc1`, for which the cytotoxicity call was “inactive”.

As to `C[C@H]1CN([C@@H](C)CO)C(=O)Cc2cc(NC(=O)c3ccncc3)ccc2O[C@H]1CN(C)Cc1ccc(-c2ccccc2)cc1`, the cytotoxicity call was “active”.

On to `CC1=C(C(=O)O)N2C(=O)[C@@H](NC(=O)[C@H](N)c3ccc(O)cc3)[C@H]2SC1`, for which the cytotoxicity call is “inactive”.

With `C[C@H]1CCCCO[C@@H](CN(C)C(=O)Nc2cccc3ccccc23)[C@@H](C)CN([C@@H](C)CO)C(=O)c2cc(NC(=O)C3CCCCC3)ccc2O1`, the cytotoxicity call is “inactive”.

`Cc1noc(C)c1NC(=O)N(C)C[C@H]1OCCCC[C@@H](C)Oc2ccc(NS(=O)(=O)c3ccccc3)cc2C(=O)N([C@@H](C)CO)C[C@@H]1C`: the cytotoxicity call was “inactive”.

In the case of `C[C@@H]1CCCCO[C@H](CN(C)CC2CCCCC2)[C@H](C)CN([C@@H](C)CO)C(=O)c2cc(NS(=O)(=O)c3cccs3)ccc2O1`, the cytotoxicity call is “active”.

For `C[C@H](CO)N1C[C@H](C)[C@@H](CN(C)S(C)(=O)=O)Oc2c(NC(=O)NC3CCCCC3)cccc2C1=O`, the cytotoxicity call was “inactive”.

As to `COc1ccc(C#Cc2ccc3c(c2)O[C@H](CN(C)C(=O)CN2CCOCC2)[C@@H](C)CN([C@H](C)CO)S3(=O)=O)cc1`, the cytotoxicity call was “inactive”.

Regarding `Cn1cnc(S(=O)(=O)N[C@@H]2C=C[C@H](CC(=O)NCC3CC3)O[C@H]2CO)c1`, the cytotoxicity call was “inactive”.

Take `COc1ccc(NC(=O)N(C)C[C@H]2Oc3ccc(NC(=O)CCN4CCOCC4)cc3C(=O)N([C@@H](C)CO)C[C@H]2C)cc1`: the cytotoxicity call was “inactive”.

As for `CC(=O)OCC1=C(C(=O)O)N2C(=O)[C@@H](NC(=O)CSc3ccncc3)[C@H]2SC1`, the cytotoxicity call was “inactive”.

As to `N=C1SCCN1CC(=O)O`, the cytotoxicity call is “inactive”.

On to `C[C@@H]1CN([C@@H](C)CO)C(=O)c2cc(NC(=O)c3ccccc3)ccc2O[C@@H](C)CCCCO[C@@H]1CN(C)C(=O)Nc1ccc(C(F)(F)F)cc1`, for which the cytotoxicity call was “active”.

Turning to `CCCNC(=O)Nc1ccc2c(c1)C(=O)N(C)C[C@@H](OC)[C@@H](C)CN(Cc1ccc(-c3ccccn3)cc1)[C@@H](C)CO2`, the cytotoxicity call was “inactive”.

Regarding `O=C(C[C@H]1CC[C@H]2[C@@H](COC[C@H](O)CN2S(=O)(=O)c2ccc(F)cc2)O1)N[C@@H]1CCN(Cc2ccccc2)C1`, the cytotoxicity call is “inactive”.

As to `C[C@H](CO)N1C[C@H](C)[C@@H](CN(C)C(=O)Nc2ccc3c(c2)OCO3)Oc2ccc(NC(=O)Cn3cnnn3)cc2C1=O`, the cytotoxicity call is “inactive”.
